In the supplement of paper PMC11732987, “Enantioselective OTUD7B fragment discovery through chemoproteomics screening and high-throughput optimisation” (Communications Chemistry, 2025):

Assays:
Assay in all cases: log2 ratio of Biotin-Ahx-Ub-VS probe labelling (fragment/DMSO); higher = less target engagement (more negative = stronger competition), active = hit call of the paper (q ≤ 0.05, log2 ratio ≤ -1)
Details in all cases: compound concentration: 200 uM; treatment time: 3 h
USP42 = molecular target: T1, USP42 (UniProt Q9H9J4)
T1 sequence (whole entry): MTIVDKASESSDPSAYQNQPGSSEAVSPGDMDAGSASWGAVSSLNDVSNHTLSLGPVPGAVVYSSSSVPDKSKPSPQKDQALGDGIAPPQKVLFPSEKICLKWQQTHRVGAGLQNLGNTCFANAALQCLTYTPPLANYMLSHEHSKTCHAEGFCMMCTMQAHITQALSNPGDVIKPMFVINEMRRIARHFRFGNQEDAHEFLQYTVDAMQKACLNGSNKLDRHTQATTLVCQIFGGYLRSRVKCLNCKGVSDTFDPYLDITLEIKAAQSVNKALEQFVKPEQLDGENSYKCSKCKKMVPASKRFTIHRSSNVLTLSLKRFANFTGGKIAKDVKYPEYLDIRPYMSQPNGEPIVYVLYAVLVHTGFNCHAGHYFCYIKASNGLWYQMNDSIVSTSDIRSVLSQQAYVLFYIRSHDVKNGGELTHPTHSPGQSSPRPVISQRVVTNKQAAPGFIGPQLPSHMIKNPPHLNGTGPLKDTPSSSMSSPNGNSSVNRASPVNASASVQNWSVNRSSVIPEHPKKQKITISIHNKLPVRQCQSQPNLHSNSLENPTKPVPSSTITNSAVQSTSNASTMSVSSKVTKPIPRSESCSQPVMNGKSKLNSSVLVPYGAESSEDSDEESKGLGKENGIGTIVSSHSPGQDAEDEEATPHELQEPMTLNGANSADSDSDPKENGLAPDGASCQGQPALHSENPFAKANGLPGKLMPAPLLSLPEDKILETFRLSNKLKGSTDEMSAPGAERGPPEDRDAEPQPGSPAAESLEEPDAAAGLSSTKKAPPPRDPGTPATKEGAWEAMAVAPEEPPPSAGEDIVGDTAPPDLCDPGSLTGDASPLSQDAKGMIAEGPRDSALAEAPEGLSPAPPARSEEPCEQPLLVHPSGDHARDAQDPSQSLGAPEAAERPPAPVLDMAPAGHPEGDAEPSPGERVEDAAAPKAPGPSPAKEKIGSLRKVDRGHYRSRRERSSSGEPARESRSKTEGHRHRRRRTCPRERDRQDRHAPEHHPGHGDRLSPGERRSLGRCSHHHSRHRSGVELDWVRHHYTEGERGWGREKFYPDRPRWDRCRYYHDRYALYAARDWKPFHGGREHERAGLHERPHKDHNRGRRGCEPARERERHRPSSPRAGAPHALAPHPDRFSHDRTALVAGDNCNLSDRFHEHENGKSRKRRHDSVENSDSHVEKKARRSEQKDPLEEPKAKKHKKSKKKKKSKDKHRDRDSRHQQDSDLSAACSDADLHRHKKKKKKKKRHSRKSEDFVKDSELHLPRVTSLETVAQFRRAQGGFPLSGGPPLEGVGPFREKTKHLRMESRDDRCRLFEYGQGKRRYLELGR
Summary of the method: (§1)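 HEK293T lysate (495 µg per sample, in Tris/CHAPS/IGEPAL buffer with protease inhibitors) was exposed in triplicate for 3 h to fragment at 200 µM or to vehicle, then to Biotin-Ahx-Ub-VS at 0.5 µM final for 1 h. Labelled DUBs were enriched on NeutrAvidin, digested with LysC and trypsin, and analysed by diaPASEF LC-MS/MS. Spectronaut label-free quantities were normalised to the global median, and values are average log2 ratios of fragment over vehicle from an unpaired t-test. Only proteins with ≥2 unique peptides were used.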

USP46 = USP46 (UniProt P62068)
Summary of the method: as §1

USP47 = molecular target: T2, USP47 (UniProt Q96K76)
T2 sequence (whole entry): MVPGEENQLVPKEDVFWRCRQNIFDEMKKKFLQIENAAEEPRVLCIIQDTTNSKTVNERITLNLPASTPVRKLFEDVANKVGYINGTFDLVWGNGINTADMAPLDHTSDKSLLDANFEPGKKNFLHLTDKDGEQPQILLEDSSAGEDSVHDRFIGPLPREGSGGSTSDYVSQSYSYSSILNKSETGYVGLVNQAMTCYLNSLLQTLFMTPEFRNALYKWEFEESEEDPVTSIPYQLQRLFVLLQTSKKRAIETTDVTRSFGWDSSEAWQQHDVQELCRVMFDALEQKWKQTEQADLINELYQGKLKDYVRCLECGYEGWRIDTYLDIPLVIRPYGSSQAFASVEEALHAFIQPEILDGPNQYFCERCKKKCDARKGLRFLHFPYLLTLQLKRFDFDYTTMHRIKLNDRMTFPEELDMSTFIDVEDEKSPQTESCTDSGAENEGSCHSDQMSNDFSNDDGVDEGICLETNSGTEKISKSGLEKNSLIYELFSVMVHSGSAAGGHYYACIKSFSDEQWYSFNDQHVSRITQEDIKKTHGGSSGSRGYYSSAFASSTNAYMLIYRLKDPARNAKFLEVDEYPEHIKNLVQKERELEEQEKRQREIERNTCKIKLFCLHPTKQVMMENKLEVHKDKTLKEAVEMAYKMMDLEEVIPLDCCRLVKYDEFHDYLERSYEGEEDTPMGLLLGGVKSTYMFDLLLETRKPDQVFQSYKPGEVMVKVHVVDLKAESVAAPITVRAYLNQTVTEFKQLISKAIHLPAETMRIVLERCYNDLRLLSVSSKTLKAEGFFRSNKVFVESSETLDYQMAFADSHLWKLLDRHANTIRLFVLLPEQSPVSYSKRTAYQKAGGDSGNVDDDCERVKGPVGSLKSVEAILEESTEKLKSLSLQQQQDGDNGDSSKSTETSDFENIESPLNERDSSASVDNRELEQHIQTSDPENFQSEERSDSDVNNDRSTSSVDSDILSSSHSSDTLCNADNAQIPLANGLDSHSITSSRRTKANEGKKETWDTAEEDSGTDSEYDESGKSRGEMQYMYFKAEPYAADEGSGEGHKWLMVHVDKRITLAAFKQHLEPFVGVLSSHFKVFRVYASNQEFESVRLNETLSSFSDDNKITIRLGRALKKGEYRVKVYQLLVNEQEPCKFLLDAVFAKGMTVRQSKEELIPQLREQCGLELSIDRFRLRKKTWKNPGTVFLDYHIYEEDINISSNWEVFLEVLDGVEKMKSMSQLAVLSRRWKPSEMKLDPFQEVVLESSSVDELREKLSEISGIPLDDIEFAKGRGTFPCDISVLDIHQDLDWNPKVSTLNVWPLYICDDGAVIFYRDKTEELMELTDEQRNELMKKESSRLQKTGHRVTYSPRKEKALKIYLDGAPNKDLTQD
Summary of the method: as §1

USP48 = molecular target: T3, USP48 (UniProt Q86UV5)
T3 sequence (whole entry): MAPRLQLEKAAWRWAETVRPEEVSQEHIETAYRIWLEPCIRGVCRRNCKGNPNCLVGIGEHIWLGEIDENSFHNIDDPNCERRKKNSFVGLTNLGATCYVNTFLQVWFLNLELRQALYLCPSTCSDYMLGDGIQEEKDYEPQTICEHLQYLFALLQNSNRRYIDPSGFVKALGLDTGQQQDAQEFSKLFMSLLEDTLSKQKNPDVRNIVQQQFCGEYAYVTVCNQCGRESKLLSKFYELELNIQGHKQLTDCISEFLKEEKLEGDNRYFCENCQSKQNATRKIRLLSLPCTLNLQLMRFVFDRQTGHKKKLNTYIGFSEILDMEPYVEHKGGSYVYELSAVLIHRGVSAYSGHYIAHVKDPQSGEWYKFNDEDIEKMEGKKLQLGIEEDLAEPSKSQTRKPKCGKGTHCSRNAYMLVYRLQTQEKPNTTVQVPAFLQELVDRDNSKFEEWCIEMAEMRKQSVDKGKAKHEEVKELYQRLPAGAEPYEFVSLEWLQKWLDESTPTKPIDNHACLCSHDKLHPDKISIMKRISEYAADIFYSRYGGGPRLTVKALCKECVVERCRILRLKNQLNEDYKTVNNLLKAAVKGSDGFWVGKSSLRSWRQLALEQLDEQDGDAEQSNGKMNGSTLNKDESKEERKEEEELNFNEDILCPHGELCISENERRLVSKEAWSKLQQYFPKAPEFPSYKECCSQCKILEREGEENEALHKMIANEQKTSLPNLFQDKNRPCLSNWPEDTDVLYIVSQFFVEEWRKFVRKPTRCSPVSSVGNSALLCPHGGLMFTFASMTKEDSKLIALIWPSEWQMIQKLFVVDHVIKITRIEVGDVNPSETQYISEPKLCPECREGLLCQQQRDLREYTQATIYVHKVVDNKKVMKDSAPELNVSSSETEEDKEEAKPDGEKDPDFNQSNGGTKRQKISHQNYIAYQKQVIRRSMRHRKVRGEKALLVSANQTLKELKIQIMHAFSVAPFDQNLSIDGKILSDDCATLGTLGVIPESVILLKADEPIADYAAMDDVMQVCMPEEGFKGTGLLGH
Summary of the method: as §1

USP5 = molecular target: T4, USP5 (UniProt P45974)
T4 sequence (whole entry): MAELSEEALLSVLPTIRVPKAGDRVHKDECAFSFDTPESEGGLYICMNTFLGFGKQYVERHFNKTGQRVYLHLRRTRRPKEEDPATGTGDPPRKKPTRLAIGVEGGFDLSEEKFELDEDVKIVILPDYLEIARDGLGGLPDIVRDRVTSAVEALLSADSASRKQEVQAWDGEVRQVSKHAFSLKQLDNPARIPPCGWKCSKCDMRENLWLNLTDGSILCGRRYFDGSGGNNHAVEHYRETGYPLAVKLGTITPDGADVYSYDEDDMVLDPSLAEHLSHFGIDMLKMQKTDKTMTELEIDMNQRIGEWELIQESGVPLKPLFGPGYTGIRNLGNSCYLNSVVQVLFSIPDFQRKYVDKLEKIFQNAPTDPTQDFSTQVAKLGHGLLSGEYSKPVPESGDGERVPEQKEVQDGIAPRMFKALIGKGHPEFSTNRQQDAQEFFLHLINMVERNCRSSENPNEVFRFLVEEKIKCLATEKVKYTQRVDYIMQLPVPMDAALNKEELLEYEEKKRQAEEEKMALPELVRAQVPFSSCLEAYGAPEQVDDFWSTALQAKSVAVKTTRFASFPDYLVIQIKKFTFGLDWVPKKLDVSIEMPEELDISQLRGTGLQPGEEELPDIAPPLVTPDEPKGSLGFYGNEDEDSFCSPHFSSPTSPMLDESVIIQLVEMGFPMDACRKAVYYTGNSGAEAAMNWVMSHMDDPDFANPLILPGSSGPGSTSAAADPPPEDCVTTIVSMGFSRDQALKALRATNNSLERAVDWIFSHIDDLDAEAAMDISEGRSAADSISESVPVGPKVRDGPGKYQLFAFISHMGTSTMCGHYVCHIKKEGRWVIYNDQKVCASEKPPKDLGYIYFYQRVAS
Summary of the method: as §1

USP54 = USP54 (UniProt Q70EL1)
Summary of the method: as §1

USP7 = USP7 (UniProt Q93009)
Summary of the method: as §1

USP8 = molecular target: T5, USP8 (UniProt P40818)
T5 sequence (whole entry): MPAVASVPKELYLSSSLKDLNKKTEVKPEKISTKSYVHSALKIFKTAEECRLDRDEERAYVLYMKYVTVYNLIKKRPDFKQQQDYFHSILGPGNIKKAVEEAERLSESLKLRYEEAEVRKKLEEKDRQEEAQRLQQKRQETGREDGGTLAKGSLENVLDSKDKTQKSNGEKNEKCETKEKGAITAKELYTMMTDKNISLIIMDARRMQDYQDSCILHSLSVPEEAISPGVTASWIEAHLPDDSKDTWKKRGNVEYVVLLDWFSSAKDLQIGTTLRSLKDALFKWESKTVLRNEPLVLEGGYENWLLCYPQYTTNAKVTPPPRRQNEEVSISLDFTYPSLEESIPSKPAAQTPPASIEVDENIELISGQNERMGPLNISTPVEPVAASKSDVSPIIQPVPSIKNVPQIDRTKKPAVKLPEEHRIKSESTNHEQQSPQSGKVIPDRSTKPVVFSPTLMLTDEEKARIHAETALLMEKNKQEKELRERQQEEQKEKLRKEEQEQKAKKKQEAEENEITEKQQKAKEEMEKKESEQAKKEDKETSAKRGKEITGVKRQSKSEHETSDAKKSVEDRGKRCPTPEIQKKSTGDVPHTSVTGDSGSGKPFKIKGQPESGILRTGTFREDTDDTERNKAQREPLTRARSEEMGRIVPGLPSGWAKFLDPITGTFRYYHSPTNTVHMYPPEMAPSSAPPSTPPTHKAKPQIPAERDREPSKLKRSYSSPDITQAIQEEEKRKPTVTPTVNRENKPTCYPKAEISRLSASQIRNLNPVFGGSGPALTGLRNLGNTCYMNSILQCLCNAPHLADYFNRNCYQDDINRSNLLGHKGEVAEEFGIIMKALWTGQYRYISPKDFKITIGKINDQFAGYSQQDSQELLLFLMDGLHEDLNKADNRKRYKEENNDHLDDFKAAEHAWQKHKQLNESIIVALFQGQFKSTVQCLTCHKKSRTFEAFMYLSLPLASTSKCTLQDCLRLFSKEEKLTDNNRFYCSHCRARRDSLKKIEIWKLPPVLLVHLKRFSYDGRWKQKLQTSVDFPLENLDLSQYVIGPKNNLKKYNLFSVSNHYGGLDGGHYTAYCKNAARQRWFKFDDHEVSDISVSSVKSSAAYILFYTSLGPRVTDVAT
Summary of the method: as §1

USP9X = USP9X (UniProt Q93008)
Summary of the method: as §1

UniProt O00487 = molecular target: UniProt O00487
Summary of the method: as §1

Measured: log2 ratio of Biotin-Ahx-Ub-VS probe labelling

Chain of USP9X (Q93008 whole entry): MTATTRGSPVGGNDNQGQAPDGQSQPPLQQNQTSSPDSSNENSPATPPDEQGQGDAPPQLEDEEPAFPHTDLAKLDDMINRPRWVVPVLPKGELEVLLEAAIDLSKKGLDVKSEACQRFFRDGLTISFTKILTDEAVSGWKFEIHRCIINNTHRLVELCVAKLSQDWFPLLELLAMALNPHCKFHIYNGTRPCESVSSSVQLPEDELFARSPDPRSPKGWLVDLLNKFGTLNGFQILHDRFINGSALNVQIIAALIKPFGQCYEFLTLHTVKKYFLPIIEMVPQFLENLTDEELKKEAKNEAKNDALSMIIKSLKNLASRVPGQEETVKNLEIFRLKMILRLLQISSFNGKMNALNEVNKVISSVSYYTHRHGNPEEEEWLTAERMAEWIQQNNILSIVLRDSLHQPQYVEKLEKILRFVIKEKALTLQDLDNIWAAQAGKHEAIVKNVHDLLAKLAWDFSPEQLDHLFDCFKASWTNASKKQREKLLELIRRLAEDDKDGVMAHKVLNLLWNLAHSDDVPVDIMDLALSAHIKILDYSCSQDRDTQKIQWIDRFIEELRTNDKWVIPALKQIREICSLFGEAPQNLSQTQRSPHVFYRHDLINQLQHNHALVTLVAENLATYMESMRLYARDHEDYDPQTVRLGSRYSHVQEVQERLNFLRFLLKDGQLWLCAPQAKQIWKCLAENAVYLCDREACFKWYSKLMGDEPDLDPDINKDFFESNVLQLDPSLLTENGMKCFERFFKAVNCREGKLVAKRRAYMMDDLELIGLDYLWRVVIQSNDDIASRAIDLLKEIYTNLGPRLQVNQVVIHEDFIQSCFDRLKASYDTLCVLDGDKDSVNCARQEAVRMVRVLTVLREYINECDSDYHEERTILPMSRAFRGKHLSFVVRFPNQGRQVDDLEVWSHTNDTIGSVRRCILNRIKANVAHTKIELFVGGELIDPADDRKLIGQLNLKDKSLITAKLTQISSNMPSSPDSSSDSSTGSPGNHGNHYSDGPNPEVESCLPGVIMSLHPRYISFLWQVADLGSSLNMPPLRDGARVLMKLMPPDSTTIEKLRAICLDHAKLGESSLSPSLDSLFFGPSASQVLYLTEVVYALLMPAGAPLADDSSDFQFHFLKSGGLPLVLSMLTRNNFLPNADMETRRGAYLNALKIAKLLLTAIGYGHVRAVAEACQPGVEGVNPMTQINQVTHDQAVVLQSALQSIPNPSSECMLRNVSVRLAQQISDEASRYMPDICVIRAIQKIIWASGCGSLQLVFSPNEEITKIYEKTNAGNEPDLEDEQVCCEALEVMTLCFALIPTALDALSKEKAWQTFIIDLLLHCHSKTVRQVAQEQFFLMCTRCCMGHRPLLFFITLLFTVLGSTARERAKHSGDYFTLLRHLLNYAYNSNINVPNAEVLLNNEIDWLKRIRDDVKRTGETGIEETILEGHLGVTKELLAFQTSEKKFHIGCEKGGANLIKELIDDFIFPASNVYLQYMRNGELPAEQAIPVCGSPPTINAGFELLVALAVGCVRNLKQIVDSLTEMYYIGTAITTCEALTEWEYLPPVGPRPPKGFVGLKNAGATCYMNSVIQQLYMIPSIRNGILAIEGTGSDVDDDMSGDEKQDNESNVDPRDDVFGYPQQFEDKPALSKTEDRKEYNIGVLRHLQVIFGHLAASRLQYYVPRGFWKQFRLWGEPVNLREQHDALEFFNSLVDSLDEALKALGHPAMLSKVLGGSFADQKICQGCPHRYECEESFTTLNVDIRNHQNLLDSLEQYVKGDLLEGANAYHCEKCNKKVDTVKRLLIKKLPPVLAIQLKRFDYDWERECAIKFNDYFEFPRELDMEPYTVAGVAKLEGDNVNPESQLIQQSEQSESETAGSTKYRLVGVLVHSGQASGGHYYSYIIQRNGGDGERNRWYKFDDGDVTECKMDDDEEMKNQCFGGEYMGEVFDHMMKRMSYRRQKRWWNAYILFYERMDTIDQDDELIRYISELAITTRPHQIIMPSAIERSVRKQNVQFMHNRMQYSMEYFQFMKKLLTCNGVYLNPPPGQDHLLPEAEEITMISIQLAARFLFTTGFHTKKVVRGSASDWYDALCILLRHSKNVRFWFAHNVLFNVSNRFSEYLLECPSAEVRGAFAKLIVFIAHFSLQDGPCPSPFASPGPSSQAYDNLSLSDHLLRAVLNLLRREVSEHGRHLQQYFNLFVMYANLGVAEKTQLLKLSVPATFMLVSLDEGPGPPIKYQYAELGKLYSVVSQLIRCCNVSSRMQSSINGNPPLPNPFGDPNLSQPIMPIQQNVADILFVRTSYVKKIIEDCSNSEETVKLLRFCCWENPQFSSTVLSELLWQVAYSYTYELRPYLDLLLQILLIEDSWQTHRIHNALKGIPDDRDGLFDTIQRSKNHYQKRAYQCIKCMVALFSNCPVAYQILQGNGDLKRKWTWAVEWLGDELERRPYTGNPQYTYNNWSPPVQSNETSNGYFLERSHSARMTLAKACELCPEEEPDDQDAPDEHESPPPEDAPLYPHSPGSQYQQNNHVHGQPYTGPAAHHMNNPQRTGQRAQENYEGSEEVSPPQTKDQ
Chain of USP54 (Q70EL1 whole entry): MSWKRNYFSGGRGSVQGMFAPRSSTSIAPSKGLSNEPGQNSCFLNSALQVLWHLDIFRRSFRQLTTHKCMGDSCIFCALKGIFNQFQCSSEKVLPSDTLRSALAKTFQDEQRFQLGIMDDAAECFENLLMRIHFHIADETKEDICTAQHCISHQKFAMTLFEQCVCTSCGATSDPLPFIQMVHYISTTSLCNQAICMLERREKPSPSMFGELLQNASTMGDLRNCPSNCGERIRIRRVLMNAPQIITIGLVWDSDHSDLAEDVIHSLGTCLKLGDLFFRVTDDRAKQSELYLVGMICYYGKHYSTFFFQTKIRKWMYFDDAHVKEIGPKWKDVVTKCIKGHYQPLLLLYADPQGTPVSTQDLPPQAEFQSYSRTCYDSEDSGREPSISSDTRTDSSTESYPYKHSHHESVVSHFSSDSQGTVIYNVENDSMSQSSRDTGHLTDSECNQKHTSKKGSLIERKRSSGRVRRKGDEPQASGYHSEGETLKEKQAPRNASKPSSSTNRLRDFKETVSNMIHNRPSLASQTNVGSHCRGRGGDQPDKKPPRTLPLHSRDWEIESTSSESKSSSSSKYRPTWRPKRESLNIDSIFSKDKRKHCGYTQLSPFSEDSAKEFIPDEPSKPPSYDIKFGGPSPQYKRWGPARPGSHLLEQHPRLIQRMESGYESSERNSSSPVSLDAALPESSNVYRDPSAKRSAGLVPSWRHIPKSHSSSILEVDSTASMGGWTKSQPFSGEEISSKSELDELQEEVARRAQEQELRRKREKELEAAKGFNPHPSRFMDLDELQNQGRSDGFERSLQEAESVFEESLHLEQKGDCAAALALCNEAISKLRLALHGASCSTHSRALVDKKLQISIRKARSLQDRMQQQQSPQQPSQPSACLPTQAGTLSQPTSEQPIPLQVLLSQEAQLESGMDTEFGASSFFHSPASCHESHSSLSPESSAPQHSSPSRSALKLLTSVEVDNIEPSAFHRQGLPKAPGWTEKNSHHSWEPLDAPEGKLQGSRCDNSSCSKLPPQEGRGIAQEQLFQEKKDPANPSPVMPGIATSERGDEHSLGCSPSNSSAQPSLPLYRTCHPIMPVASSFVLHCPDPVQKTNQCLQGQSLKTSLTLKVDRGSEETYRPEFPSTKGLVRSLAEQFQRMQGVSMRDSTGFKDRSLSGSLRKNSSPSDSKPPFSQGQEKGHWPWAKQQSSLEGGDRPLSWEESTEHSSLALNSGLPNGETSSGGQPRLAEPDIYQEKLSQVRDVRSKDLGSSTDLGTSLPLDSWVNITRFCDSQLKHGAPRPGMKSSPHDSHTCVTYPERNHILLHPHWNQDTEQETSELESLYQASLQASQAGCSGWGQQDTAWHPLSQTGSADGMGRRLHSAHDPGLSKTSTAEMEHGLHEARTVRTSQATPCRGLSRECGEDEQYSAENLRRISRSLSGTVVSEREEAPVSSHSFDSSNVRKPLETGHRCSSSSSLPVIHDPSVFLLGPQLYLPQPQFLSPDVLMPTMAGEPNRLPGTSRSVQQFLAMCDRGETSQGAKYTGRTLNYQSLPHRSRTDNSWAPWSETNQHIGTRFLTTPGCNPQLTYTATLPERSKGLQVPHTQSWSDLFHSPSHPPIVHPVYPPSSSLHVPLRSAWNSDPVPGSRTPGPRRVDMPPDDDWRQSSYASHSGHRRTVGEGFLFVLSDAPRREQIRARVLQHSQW
Chain of UniProt O00487 (O00487 whole entry): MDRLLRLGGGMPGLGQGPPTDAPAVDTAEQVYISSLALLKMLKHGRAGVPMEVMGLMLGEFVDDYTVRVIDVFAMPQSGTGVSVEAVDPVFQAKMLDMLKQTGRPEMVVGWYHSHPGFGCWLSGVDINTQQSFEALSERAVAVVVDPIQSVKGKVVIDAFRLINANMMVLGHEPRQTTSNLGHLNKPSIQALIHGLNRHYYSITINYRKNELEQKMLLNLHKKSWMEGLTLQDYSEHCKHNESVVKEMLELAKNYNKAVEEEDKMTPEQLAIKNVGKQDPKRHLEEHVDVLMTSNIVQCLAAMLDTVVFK
Chain of USP46 (P62068 whole entry): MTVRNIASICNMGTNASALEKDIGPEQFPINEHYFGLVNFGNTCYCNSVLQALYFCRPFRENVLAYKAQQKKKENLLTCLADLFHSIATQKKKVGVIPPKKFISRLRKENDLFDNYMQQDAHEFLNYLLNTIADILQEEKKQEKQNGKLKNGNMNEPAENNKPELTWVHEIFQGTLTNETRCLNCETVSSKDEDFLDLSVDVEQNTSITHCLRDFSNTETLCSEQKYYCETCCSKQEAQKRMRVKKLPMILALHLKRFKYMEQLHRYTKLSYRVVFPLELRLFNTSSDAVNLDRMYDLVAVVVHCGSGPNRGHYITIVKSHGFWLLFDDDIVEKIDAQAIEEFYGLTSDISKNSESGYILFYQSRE

Cc1cccc(NC(=O)[C@@H]2CCCN2C(=O)CCl)n1
inactive: USP42 0.315 | USP46 -0.247 | USP47 -0.448 | USP48 -0.474 | USP5 0.305 | USP54 0.236 | USP7 -0.502 | USP8 -0.358 | USP9X -0.337 | UniProt O00487 -0.177
